Compounds with a hit are over-represented: about 2.5% of the library has one in this group of screens.
CHT PAM: human CHT allosteric activation. Q9GZV3. CHT-expressing cells, membrane potential dye, choline EC20; active compounds read high; LV-AA mutant CHT in HEK293 cells. B-score at 10 µM. 0.49% of 310,000 active. AID 488977;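 active = initial fluorescence not abnormally high and integrated response B-score, plate-corrected, over 3 SD above library mean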
Target sequence (Q9GZV3 whole entry, looked up): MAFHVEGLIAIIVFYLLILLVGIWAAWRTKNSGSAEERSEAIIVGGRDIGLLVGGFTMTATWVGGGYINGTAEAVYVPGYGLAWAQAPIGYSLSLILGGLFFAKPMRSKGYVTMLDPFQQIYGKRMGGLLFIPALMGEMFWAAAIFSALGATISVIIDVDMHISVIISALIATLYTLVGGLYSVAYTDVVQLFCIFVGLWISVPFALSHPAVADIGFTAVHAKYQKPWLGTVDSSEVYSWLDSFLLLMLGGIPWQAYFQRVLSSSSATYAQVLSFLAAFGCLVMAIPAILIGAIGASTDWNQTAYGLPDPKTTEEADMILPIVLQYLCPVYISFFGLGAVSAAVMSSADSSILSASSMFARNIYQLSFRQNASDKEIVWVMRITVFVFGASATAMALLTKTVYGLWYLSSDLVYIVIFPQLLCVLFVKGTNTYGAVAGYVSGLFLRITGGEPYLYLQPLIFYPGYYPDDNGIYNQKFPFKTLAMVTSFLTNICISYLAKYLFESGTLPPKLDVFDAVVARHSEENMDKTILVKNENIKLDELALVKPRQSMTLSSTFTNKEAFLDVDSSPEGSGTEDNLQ
PKA-R2B act: PKA-R2B complex activation; AID 504700; 0.079% of 340,000 active; P22694+P31323; activation, % at 11.4 µM; PKA-R2B holoenzyme dissociation, Cy5-IP20 fluorescence polarization; R2B truncated from residue 108, S112A mutant; 0% DMSO only, 100% 113 µM cGMP;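 active = activation above a cutoff set at the mean over all compounds plus 3 SD, cut at about 18% in these data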;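 also: higher means more holoenzyme dissociation and a rise in polarization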
ANO1 activ: mouse TMEM16A channel activation, primary screen; HEK293 TMEM16A/YFP-H148Q/I152L, iodide quench fluorescence; active compounds read low; 0.3% of 340,000 active; AID 623877; B-score at 10 µM; Q8BHY3;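 active = fluorescence-ratio B-score plate-corrected deviation score at least 3 library SD below zero, with starting fluorescence score within 5 deviations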;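 also: channel opened by trigger with iodide after compound preincubation; score built on the fluorescence ratio of max minus min over baseline; more negative score means more quench and so TMEM16A activation or potentiation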
ANO1 block: mouse TMEM16A channel inhibition, primary screen; 1.2% of 310,000 active; HEK293 TMEM16A/YFP iodide influx fluorescence, ionomycin; Q8BHY3; AID 588511; normalized B-score (activity score, 25-100; higher = stronger inhibition) at 10 µM;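 active = ratio plate-corrected score three or more library SD toward inhibition, starting fluorescence score within five deviations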;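 also: score derived from kinetic fluorescence span divided by baseline fluorescence per well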
CHT block: inhibits the human high affinity choline transporter | Q9GZV3 | CHT-expressing cells, membrane potential dye, choline response; active compounds read low | B-score at 10 µM | 0.86% of 310,000 active | AID 488975;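 active = B-score over 3 SD under the library average, and starting fluorescence ratio not unusually high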;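 also: choline stimulus applied at its EC90 after an EC20 pre-addition; B-score computed on integrated fluorescence ratio after choline addition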
PKA-R1A activ: activators of PKA-R1A complex; P00514+P68181; PKA-R1A dissociation, Cy5-IP20 fluorescence polarization; scaled: DMSO 0%, 113 µM cGMP 100%; activation, % at 11.4 µM; 0.083% of 340,000 active;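 active = percent activation above the mean of all tested compounds plus 3 SD, cut at about 19% in these data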;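 also: higher means more PKAc released from R1A so a rise in polarization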
CHT act confirm: human CHT activation, confirmatory screen | 91% of 2,500 active | CHT-expressing cells, membrane potential dye fluorescence (FDSS); % of choline EC20–EC90 response window; HEK293 expressing CHT LV-AA mutant; choline added at its EC20 | activation, % at 10 µM | shares compounds with CHT PAM;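 active = primary screen active, with duplicate mean activation above negative control mean plus 3 SD, cut at about 11% in these data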
HEK293 MP dye: counter-screen for CHT activators: effect in parental HEK293 cells | shares compounds with CHT PAM | membrane potential dye fluorescence (FDSS); measured after EC20 choline addition | ratio readout change at 10 µM, hits read low | 62% of 2,500 active | AID 623908;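 active = duplicate-averaged ratio beyond 3 SD from buffer wells, up or down, though filed actives are nearly all decreases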
Numbers without * were called inactive; i = inactive; x = no result shown.

SMILES | CHT PAM | PKA-R2B act | ANO1 activ | ANO1 block | CHT block | PKA-R1A activ | CHT act confirm | HEK293 MP dye
CN(C)CCN(Cc1cc2cc3c(cc2nc1Cl)OCO3)C(=O)c1ccco1 | 6.8* | 0 | i | i | i | 3 | 55* | -56*
Cc1c(C(O)CN2CCN(Cc3ccc4c(c3)OCO4)CC2)c2ccccc2n1C (configuration not stated) | 6.8* | -5 | i | i | i | 6 | 31* | -27*
COc1ccc(C(=O)NC(=S)Nc2ccc(N3CCOCC3)cc2)cc1Cl | i | 4 | i | i | i | -9 | x | x
COc1ccc(N2CCN(C(=O)c3ccc(Cl)c(S(=O)(=O)N4CCCC4)c3)CC2)cc1 | i | 0 | i | i | i | -9 | x | x
CCc1ccc(C(O)(CNCc2ccccc2)c2ccccc2)cc1 (configuration not stated) | i | -10 | i | i | i | 0 | 24* | i
COc1ccc(OC)c(C(c2nnnn2C2CCCC2)N2CCN(c3ccccc3F)CC2)c1 (configuration not stated) | i | -1 | i | i | i | 6 | 35* | i
CCOC(=O)C1(CCc2ccccc2)CCN(Cc2cc(OC)c(OC)cc2OC)CC1 | 10* | -5 | i | i | i | 2 | 56* | i
CCn1c(C)[n+](Cc2ccccc2)c2ccc(C(=O)OC)cc21 | 10* | 8 | i | i | i | -6 | 27* | -67*
COc1cc2c(-c3ccc4cc[nH]c4c3)c(-c3ccc(C#N)cc3)oc(=O)c2cc1OC | x | 3 | i | x | x | -8 | x | x
CCOc1ccccc1OC(=O)c1ccco1 | i | 5 | i | i | i | -7 | x | x
CC(=O)Nc1ccc(S(=O)(=O)N2CCN(C(=O)c3ncoc3-c3cccc(C)c3)CC2)cc1 | i | -5 | i | i | i | -7 | x | x
COc1ccc(C2=CSC3=NCCN23)cc1F | 7.2* | -6 | i | i | i | -3 | 47* | -55*
O=C(CSc1ncnc2scc(-c3ccccc3)c12)N1CCN(c2ccccc2F)CC1 | i | -4 | i | i | i | -2 | 42* | i
Cc1ccc(S(=O)(=O)N(C)CC(=O)NNC(=O)CCC(=O)c2ccc(F)cc2)cc1 | x | 1 | i | x | x | -7 | x | x
COc1ccc([N+](=O)[O-])cc1NC(=O)Cc1ccccc1Cl | i | -4 | i | i | i | 3 | x | x
COC(=O)c1c(C)[nH]c(C)c1C(=O)c1ccccc1Cc1ccccc1 | i | 2 | i | i | i | 3 | x | x
CC(C)C(=O)N1CCN(c2ccccc2NC(=O)c2ccc(C#N)cc2F)CC1 | 7.7* | -3 | i | i | i | -3 | 54* | i
COc1ccc(-c2cn3c(n2)CCC3)cc1 | 7.4* | -1 | i | i | i | -3 | 51* | -47*
Cc1cccc2cc(-c3ccccc3)c(-c3ccccc3)c[n+]12 | i | -5 | i | i | i | -1 | 56* | -53*
O=C1Nc2ccc(F)cc2C12Nc1ccccc1-c1nnc(SCc3ccccc3)nc1O2 (configuration not stated) | i | -5 | i | i | i | -7 | x | x
O=C(C1CC(=O)N(C2CCCC2)C1)N1CCN(c2ccccc2F)CC1 (configuration not stated) | i | -3 | i | i | i | -2 | x | x
CCOc1ccc(N=Nc2c(=O)[nH]n3c(C)cc(C)nc23)cc1 | i | -6 | i | i | i | 3 | 42* | -49*
CSc1ccccc1NC(=S)NCc1ccc(Cl)cc1 | i | 2 | i | i | i | -3 | x | x
Cc1ccc(CN(C)C(=O)c2cccc(S(=O)(=O)N3CCc4ccccc4C3)c2)o1 | x | 11 | i | x | x | -10 | x | x
COc1ccc(C2=CSC3=NCCN23)cc1Br | 6.6* | x | i | i | i | x | 29* | -47*
SMILES | CHT PAM | PKA-R2B act | ANO1 activ | ANO1 block | CHT block | PKA-R1A activ | CHT act confirm | HEK293 MP dye
C=CCNC(=O)c1ccc2c3n(nc2c1)-c1ccc(Cl)cc1CO3 | 6.5* | -2 | i | i | i | 11 | 15* | -20*
Cn1ncc(C#N)c1/N=C/N(Cc1ccccc1)Cc1ccccc1 | 16* | 1 | i | i | i | -8 | 46* | i
CCn1c(=O)c2sccc2n(Cc2cc(C(=O)OC)ccc2OC)c1=O | i | -4 | i | i | i | -1 | 36* | i
COc1nnc(-c2ccc(N3CCOCC3)c(NC(=O)C3CCCCC3)c2)c2ccccc12 | i | -10 | i | i | i | 3 | 7 | i
CC(NC(=O)C1CCCN1S(=O)(=O)c1ccc2c(c1)n(C)c(=O)c(=O)n2C)c1ccccc1 (configuration not stated) | i | -12 | i | i | i | 2 | x | x
COC(=O)CSc1nc2sc3c(c2c(=O)n1-c1ccccc1)CCN(C)C3 | i | -4 | i | i | i | -11 | x | x
CC(OC(=O)c1ccc2c(c1)NC(=O)CS2)C(=O)c1ccc(F)cc1 (configuration not stated) | x | -3 | i | x | x | 11 | x | x
CC1=C(C(=O)OC(C)C)C(c2ccccc2)NC(=O)N1C (configuration not stated) | i | 4 | i | i | i | 1 | x | x
Cc1ccnc(NC(=O)CCC(=O)N(CC(=O)NC(C)(C)C)c2ccc(F)c(Cl)c2)c1 | i | x | i | i | i | x | x | x
CCOC(=O)c1c(C)[n+](-c2ccc(C)cc2)c(CC)c2cc(OC)c(OC)cc12 | i | 14 | i | i | i | 3 | 49* | -35*
CCC1(C)Cc2c(sc3nnn(CC(=O)Nc4ccccc4C)c(=O)c23)CO1 (configuration not stated) | i | -7 | i | i | i | 4 | x | x
CC1Sc2ccc(S(=O)(=O)CCC(=O)NCc3ccccc3)cc2NC1=O (configuration not stated) | i | -3 | i | i | i | 2 | x | x
CCC(C)(C)n1nnnc1C(c1cccnc1)N1CCN(c2cccc(C(F)(F)F)c2)CC1 (configuration not stated) | i | -3 | i | i | i | 4 | 12* | i
